Reference: PubChem BioAssay (NCATS)
Active and inactive are the calls of the source. Calls come from the whole dose curve; as a rule, active = well fitted curve in the direction sought with a large enough effect; inactive = no such curve, though single readings can be large or run the other way.

The compounds below were run against Alpha-galactosidase A (Homo sapiens) (UniProt P06280) (assay: Counterscreen for Glucocerebrosidase Inhibitors: qHTS Assay for Human alpha-Galactosidase at pH 4.5 (AID 992)). Conditions: purified enzyme, fluorogenic substrate; series mostly up to 76.9 µM.
Sequence of Alpha-galactosidase A (Homo sapiens) (P06280 whole entry, looked up): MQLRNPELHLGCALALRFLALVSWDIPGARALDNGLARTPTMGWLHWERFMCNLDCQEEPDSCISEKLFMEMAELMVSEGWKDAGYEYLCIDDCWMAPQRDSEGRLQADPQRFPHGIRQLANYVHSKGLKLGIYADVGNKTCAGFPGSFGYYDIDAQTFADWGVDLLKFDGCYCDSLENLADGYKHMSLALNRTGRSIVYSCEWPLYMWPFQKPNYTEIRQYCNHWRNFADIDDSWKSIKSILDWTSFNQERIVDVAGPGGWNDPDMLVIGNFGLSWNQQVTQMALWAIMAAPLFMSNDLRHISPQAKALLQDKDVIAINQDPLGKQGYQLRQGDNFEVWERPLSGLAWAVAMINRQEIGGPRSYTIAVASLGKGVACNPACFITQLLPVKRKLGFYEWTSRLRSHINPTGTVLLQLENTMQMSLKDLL
Outline: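 Enzyme at 2 nM final was combined with compound (0.7 nM to 77 uM) and 80 uM 4-methylumbelliferyl alpha-D-galactopyranoside in 50 mM citric acid, 0.005% Tween-20, pH 4.5. After 20 min at room temperature, fluorescence was read (Ex 365/Em 440 nm); AC50 came from Hill fits.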
For `NCCCNCCCCNCCCN`, the outcome was “inactive”. With `CC(N)=O` the outcome was “inactive”. With `COc1ccccc1N1CCN(CCCCN2C(=O)c3ccccc3C2=O)CC1` the outcome was “inactive”. `O=C(O)c1cc2cc(F)ccc2[nH]1` was tested, and the outcome was “inactive”. `O=S(=O)(c1cccc2c(Cl)cccc12)N1CCCNCC1` was tested, and the outcome was “inactive”. For `NC(=O)c1ccccc1`, the outcome was “inactive”. With `COc1ccc(NC(=O)c2ccc(-c3ccc(-c4noc(C)n4)cc3C)cc2)cc1N1CCN(C)CC1` the outcome was “inactive”. `COc1ccc(-c2ccc(N)[n+](CCCC(=O)O)n2)cc1` was tested, and the outcome was “inactive”. In the case of `COc1cc(CNC(=O)CCCCCCC(C)C)ccc1O`, the outcome is reported as “inactive”. For `CC(C)NC[C@H](O)COc1ccc(CC(N)=O)cc1`, the outcome was “inactive”. `N[C@@H](CS(=O)O)C(=O)O` was tested, and the outcome was “inactive”. For `N=C(N)c1ccc(N)cc1`, the outcome was “inactive”. With `Nc1nc2[nH]c(=O)cnc2c(=O)[nH]1` the outcome was “inactive”. With `Nc1ccc2c3c(cccc13)C(=O)NC2=O` the outcome was “inactive”. In the case of `O=c1onc2cnc3ccccc3n12`, the outcome is reported as “inactive”. For `Cc1ccc([N+](=O)[O-])cc1S(=O)(=O)N(C)C`, the outcome was “inactive”. With `O=c1oc(Cl)c(Cl)c2ccccc12` the outcome was “inactive”. For `O=c1[nH]c2ccccc2c2ccccc12`, the outcome was “inactive”. `CNc1cc(NS(=O)(=O)c2ccc(N)cc2)nc(NC)n1` was tested, and the outcome was “inactive”. `CN(C)S(=O)(=O)c1ccc2c(c1)/C(=C/c1cc3c([nH]1)CCCC3)C(=O)N2` was tested, and the outcome was “inactive”. `O=c1cc(-c2ccccc2)[nH]c2nc(Cl)ccc12` was tested, and the outcome was “inactive”. With `CC[C@H](NC(=O)c1c(C)c(-c2ccccc2)nc2ccccc12)c1ccccc1` the outcome was “inactive”. `CC(=O)C(C)=O` was tested, and the outcome was “inactive”. With `Nc1ccc(-c2ccc3ccccc3n2)cc1` the outcome was “inactive”. `NC1(C(=O)O)CCCCC1` was tested, and the outcome was “inactive”. For `N=C(N)c1ccc(OCCCCCOc2ccc(C(=N)N)cc2)cc1` (tested in a mixture with another compound), the outcome was “inactive”. `Nc1ccc(N2C(=O)c3ccccc3C2=O)c(Cl)c1` was tested, and the outcome was “inactive”. For `Nc1ncnc2c1ncn2C1CCCC1`, the outcome was “inactive”. `c1ccc(CN2CCC3(CCCc4ccccc43)CC2)cc1` was tested, and the outcome was “inactive”. With `C=CCn1c(=O)c2c(nc(-c3ccc(S(=O)(=O)O)cc3)n2C)n(C)c1=O` the outcome was “inactive”. In the case of `CCN1C(=O)C=CC1=O`, the outcome is reported as “inactive”. For `NC1(C(=O)O)CC1`, the outcome was “inactive”. For `C[C@H](NC(=O)/C(C#N)=C/c1ccc(O)c(O)c1)c1ccccc1`, the outcome was “inactive”. `CC[N+](CC)(CC)CC(=O)Nc1c(C)cccc1C` was tested, and the outcome was “inactive”. For `CCCC(=O)NCCc1c2n(c3ccc(OC)cc13)CCCc1ccccc1-2`, the outcome was “inactive”. `CCCCCCCCCCC/C=C\C(C)(C)/C=C\CCCC(=O)O` was tested, and the outcome was “inactive”. In the case of `Cc1ccc2c(c1)C(N1CCN(C)CC1)=Nc1cccnc1N2`, the outcome is reported as “inactive”. For `NC(N)=NC(N)=Nc1ccccc1`, the outcome was “inactive”. With `O=c1[nH]c(=O)c2nc3ccccc3nc2[nH]1` the outcome was “inactive”.
